# Source: the supplement of paper PMC10127200
# Counter-ions that a name gives are not always drawn.
# Experiments:
# Test in all cases: Euclidean distance of Cell Painting phenotypic profile (signed KS, 77 features) to DMSO centroid (dimensionless distance); 5 or 10 uM (library dependent); higher = stronger phenotypic change vs DMSO (phenoactivity)
# Settings in all cases: 48 h
# [1] = system: 786-O
# Method in brief: (§1)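 At 10 or 5 uM, as set by the library, and 0.1% DMSO final, compounds were applied for 48 h to five cancer lines and one healthy fibroblast line. Stained cells were imaged confocally at 20X in 9 fields per well, and Harmony extracted 77 features scored as signed Kolmogorov-Smirnov statistics against vehicle wells on the same plate. Profiles underwent plate-position correction, correlation weighting and replicate averaging at the top dose. Phenoactivity is the Euclidean distance from each such profile to the median vehicle profile.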
# [2] = system: A549
# Method in brief: as §1
# [3] = system: DU145
# Method in brief: as §1
# [4] = system: FB
# Method in brief: as §1
# [5] = system: HEPG2
# Method in brief: as §1
# [6] = system: OVCAR4
# Method in brief: as §1
SMILES,Euclidean distance [1],Euclidean distance [2],Euclidean distance [3],Euclidean distance [4],Euclidean distance [5],Euclidean distance [6]
CCCC(CCC)C(=O)O [Valproic acid sodium salt (Sodium valproate)],0.85,0.706,0.534,0.529,0.677,0.959
C/C(=C\C(=O)OCCCCCCCCC(=O)O)C[C@@H]1OC[C@H](C[C@@H]2O[C@H]2[C@@H](C)[C@H](C)O)[C@@H](O)[C@H]1O [Mupirocin calcium],1.28,0.948,1.83,0.82,0.518,1.26
Cc1c(-c2ccc(O)cc2)n(Cc2ccc(OCCN3CCCCCC3)cc2)c2ccc(O)cc12 [Bazedoxifene Acetate],4.76,4.78,3.21,4.56,4.37,3.76
Oc1ccc(Cl)c2cccnc12 [Cloxiquine],1.62,2.13,1.92,2.66,1.62,1.97
COc1cc(/C=C/C(=O)O)ccc1O [Ferulic Acid],0.857,0.966,0.806,0.925,0.541,1.73
CCc1ccc(N(CC(C)C)S(=O)(=O)c2ccc(OCC3CCOCC3)c(CO)c2)cc1,1.56,1.56,1.9,1.05,0.857,1.66
O=C(O)c1ccccc1 [Benzoic Acid],1.39,1.16,1.58,0.886,1.6,0.868
CCCCC/C=C\C/C=C\CCCCCCCC(=O)O [Linoleic acid],0.927,1.38,1.02,1.3,0.86,1.11
CC(C)C[C@H](NC(=O)[C@@H](NC(=O)c1cccc(-c2ccccc2)n1)[C@@H](C)O)B(O)O,4.27,4.06,4.4,3.55,4.77,5.53
CCOc1ccc2nc3cc(N)ccc3c(N)c2c1 [Ethacridine lactate monohydrate],2.72,2.06,3.08,3.62,3.62,1.62
OC(c1ccccc1)(c1ccccc1)C12CC[N+](CCOCc3ccccc3)(CC1)CC2 [Umeclidinium bromide],0.834,1.43,0.97,1.27,0.7,1.64
N#CC[C@H](C1CCCC1)n1cc(-c2ncnc3[nH]ccc23)cn1 [Ruxolitinib Phosphate],1.96,1.67,1.41,1.39,1.1,1.26
CC(C)(C#N)c1cc(Cn2cncn2)cc(C(C)(C)C#N)c1 [Anastrozole],1.11,0.727,0.702,0.902,0.572,1.41
NC(N)=Nc1nc(CSCC/C(N)=N/S(N)(=O)=O)cs1 [Famotidine],1.72,0.931,1.5,1.11,2.27,1.1
Cc1ncc([N+](=O)[O-])n1CCOC(=O)c1ccccc1 [Metronidazole Benzoate],0.984,1.41,0.885,1.58,0.486,0.922
CC(C)(S)[C@@H](N)C(=O)O [Penicillamine],1.02,1.29,0.756,1.13,1.02,1.22
CN1CCN(c2ccc(C(=O)Nc3n[nH]c4ccc(Cc5cc(F)cc(F)c5)cc34)c(NC3CCOCC3)c2)CC1 [Entrectinib (RXDX-101)],5.06,3.73,4.31,5.6,5.43,4.97
Clc1ccc2c(c1)C(N1CCNCC1)=Nc1ccccc1O2 [Amoxapine],1.43,1.02,1.12,1.06,0.744,1.09
CCOCc1nc2c(N)nc3ccccc3c2n1CC(C)(C)O [Resiquimod],1.35,1.05,1.47,0.954,0.587,1.19
O=C1c2c(O)ccc(O)c2C(=O)c2c(NCCNCCO)ccc(NCCNCCO)c21 [Mitoxantrone 2HCl],5.6,5.26,4.77,7.28,5.09,5.15
CCc1cc(/C(C)=N/OCc2ccc(C3CCCCC3)c(C(F)(F)F)c2)ccc1CN1CC(C(=O)O)C1 [BAF312 (Siponimod)],1.61,1.05,1.31,0.66,0.538,1.25
C[C@@H]1O[C@@H](OC[C@H]2O[C@@H](Oc3c(-c4ccc(OCCO)c(OCCO)c4)oc4cc(OCCO)cc(O)c4c3=O)[C@H](O)[C@@H](O)[C@@H]2O)[C@H](O)[C@H](O)[C@H]1O [Troxerutin],1.35,0.502,0.751,0.834,0.509,0.81
O=C(O)Cc1ccccc1Nc1c(Cl)cccc1Cl [Diclofenac Diethylamine],0.84,0.842,0.728,0.689,0.397,0.97
C=CC(=O)Nc1cccc(Oc2nc(Nc3ccc(N4CCN(C)CC4)c(F)c3)nc3[nH]ccc23)c1 [Avitinib (AC0010)],4.87,4.16,3.49,3.92,3.45,3.76
COC1=CC(c2cc3ccccc3[nH]2)=N/C1=C\c1[nH]c(C)cc1C [Obatoclax Mesylate (GX15-070)],4.8,4.59,2.78,4.82,3.8,3.71
Cc1ccc(N(CC2=NCCN2)c2cccc(O)c2)cc1 [Phentolamine Mesylate],1.55,0.595,0.949,1.19,1.72,1.1
COc1ccc(-c2ccc3cc(C(=O)O)ccc3c2)cc1C12CC3CC(CC(C3)C1)C2 [Adapalene],1.76,2.58,1.39,2.18,1.73,2.03
CC/C(=C(\c1ccc(O)cc1)c1ccc(OCCNC)cc1)c1ccccc1 [Endoxifen HCl],4.21,3.39,2.59,3.3,4.86,3.32
